Laboratory results taken from the supplement of paper PMC10849652.
About 8,800 targets were measured; listed, in parts, are those with a hit and a random draw of the rest. About 0.5% of all pairs of compound and target were hits.

What was measured:
Test in all cases: log2 fold change, soluble protein after heating vs DMSO (PISA); higher = thermal stabilisation; K562 lysate, 10 uM; active = over 0.2 and 3.5 SD of the protein, either way, in both replicates (recomputed)
[1] = compound: C#Cc1cccc(Nc2ncnc3cc(OCCOC)c(OCCOC)cc23)c1 [erlotinib]
Method in brief: (§1)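 Log-two fold change in thermal stability relative to solvent controls is reported from duplicates. For each sample, crude K562 extract from dounce-homogenised pellets in PBS pH 7.4 with 1 mM MgCl2, at 1 mg/mL protein, was treated with 10 μM compound for 30 min. Aliquots heated for 3 min across 48°C-58°C were pooled, brought to 0.5% NP-40 at 4°C and cleared at 21,000xg for 90 min. The supernatant was quantified by TMTpro 16plex LC-MS/MS with channel sums equalised.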

[2] = compound: C/C(=N\NC(=O)C1=CC(=CC=C1)S(=O)(=O)N2CCOCC2)/C3=C(C=CC(=C3)Cl)O
Method in brief: as §1

[3] = compound: C1=CC(=CC=C1C2=NC3=C(N2)C=C(C=C3)C(=O)N)OC4=CC=C(C=C4)Cl
Method in brief: as §1

[4] = compound: C1=CC2=C(C=CC(=C2)/C=C\3/C(=O)NC(=NCC4=CC=CS4)S3)N=C1
Method in brief: as §1

[5] = compound: C1=CC2=NC=CN=C2C=C1/C=C/3\C(=O)NC(=O)S3
Method in brief: as §1

[6] = compound: C1=CC=C(C=C1)C2=NC(=C(N2)C3=CC=NC=C3)C4=CC(=C(C=C4)Cl)O
Method in brief: as §1

[7] = compound: C1=CC=C2C(=C1)C3=NNC4=CC=CC(=C43)C2=O
Method in brief: as §1

[8] = compound: C1CCN(C1)C(=O)NC2=CC=CC(=C2)NC3=NC=C(C(=N3)NCCC4=CN=CN4)Br
Method in brief: as §1

[9] = compound: C1CN(CCC1(CC2=CC=C(C=C2)Cl)N)C3=NC=NC4=C3C=CN4
Method in brief: as §1

[10] = compound: C1COCCN1CCN2C3=CC=CC=C3N=C2NC(=O)C4=CC(=CC=C4)[N+](=O)[O-] [IRAK-1-4 Inhibitor I]
Method in brief: as §1

[11] = compound: C=CC(=O)N1CCC[C@@H](n2nc(-c3ccc(Oc4ccccc4)cc3)c3c(N)ncnc32)C1 [ibrutinib]
Method in brief: as §1

[12] = compound: CC(=O)c1cnc2ccc(-c3cc(Cl)c(O)c(Cl)c3)nc2c1N[C@H]1CC[C@H](CN(C)C)CC1
Method in brief: as §1

[13] = compound: CC(C)(C)Cn1c(N)nc2ccc(-c3[nH]c(C(C)(C)C)nc3-c3ccc(F)cc3)nc21 [ralimetinib]
Method in brief: as §1

[14] = compound: CC(C)(O)CC(=O)NCCn1ccc2ncnc(Nc3ccc(Oc4cccc(C(F)(F)F)c4)c(Cl)c3)c21
Method in brief: as §1

[15] = compound: CC(C)C1=C2N=C(C=C(N2N=C1)NCC3=CC=CC=C3)NCCCCCCN
Method in brief: as §1

[16] = compound: CC1=C(C(CC(=O)N1)C2=CC=C(C=C2)C(F)(F)F)C(=O)NC3=C(C=C4C(=C3)C=NN4)F
Method in brief: as §1

[17] = compound: CC1=C(C2=C(C=C1)C(=O)C3=CC=CC=C3N2CCCN)C
Method in brief: as §1

[18] = compound: CC1=C(C=C(C=C1)NC(=O)C2=CC(=CC=C2)C(C)(C)C#N)NC3=CC4=C(C=C3)N=CN(C4=O)C
Method in brief: as §1

[19] = compound: CC1=C(C=C(C=C1)NC(=O)C2=CC(=CC=C2)N(C)C)NC(=O)C3=CC=C(C=C3)O
Method in brief: as §1

[20] = compound: CC1=CC=C(C=C1)SC2=C3C=C(SC3=CN=C2)C(=O)N
Method in brief: as §1

Measured: log2 fold change

EED, A0A5F9ZI63
inactive: [1] 0.019 | [2] 0.042 | [3] -0.033 | [4] 0.017 | [5] -0.019 | [6] -0.012 | [7] 0.003 | [8] 0.003 | [9] 0.023 | [10] 0.021 | [11] -0.026 | [12] -0.018 | [13] 0.008 | [14] -0.039 | [15] -0.004 | [16] 0.036 | [17] -0.003 | [18] -0.016 | [19] 0.042 | [20] -0.008

EPRS (UniProt P07814)
UniProt P07814, sequence (P07814 whole entry, looked up): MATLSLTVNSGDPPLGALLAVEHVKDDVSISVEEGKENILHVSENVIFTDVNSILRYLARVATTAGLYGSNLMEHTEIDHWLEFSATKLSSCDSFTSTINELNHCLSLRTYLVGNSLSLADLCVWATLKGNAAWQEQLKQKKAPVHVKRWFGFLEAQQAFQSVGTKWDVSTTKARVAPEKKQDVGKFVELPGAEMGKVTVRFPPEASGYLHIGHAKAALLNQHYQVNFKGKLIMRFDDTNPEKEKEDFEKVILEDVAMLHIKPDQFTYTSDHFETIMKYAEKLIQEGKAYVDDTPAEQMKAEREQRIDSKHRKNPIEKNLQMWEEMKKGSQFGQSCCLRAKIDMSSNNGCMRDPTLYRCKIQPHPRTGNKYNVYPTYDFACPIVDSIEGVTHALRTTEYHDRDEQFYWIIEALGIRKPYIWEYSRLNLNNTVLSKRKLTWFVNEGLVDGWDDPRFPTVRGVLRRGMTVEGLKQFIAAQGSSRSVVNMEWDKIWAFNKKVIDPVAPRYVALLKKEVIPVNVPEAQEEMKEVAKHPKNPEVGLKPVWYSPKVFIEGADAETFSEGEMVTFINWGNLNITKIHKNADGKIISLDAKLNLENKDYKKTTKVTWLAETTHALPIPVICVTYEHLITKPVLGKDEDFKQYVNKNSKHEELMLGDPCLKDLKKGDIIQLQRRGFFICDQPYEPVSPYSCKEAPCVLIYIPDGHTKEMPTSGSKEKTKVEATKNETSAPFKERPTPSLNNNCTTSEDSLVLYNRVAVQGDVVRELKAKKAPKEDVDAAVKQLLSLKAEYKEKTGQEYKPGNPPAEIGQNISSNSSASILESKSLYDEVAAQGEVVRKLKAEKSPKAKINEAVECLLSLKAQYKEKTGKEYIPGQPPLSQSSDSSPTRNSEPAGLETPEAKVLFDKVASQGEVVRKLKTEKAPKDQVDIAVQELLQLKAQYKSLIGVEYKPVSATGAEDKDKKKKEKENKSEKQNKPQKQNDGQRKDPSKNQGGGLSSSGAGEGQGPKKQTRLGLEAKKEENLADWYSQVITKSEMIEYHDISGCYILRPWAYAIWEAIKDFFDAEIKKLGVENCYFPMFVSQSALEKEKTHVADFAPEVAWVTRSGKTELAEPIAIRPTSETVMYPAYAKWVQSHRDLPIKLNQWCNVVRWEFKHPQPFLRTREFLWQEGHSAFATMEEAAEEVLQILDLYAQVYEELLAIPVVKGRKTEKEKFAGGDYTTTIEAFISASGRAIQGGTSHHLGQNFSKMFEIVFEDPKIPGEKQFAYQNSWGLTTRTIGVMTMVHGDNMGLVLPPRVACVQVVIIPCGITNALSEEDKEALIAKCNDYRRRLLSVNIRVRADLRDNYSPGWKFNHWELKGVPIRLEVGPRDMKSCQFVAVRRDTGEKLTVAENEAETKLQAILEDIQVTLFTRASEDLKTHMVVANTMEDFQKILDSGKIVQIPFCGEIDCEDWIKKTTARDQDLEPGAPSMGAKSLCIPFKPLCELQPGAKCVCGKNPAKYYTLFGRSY
inactive: [1] 0.028 | [2] 0.032 | [3] -0.007 | [4] 0.01 | [5] 0.014 | [6] 0.017 | [7] -0.026 | [8] 0 | [9] -0.004 | [10] -0.006 | [11] -0.018 | [12] 0.002 | [13] 0.01 | [14] 0.026 | [15] 0.02 | [16] -0.014 | [17] 0.02 | [18] -0.004 | [19] 0.046 | [20] 0.019

EWSR1 isoform 5 (UniProt Q01844)
UniProt Q01844, sequence (Q01844 whole entry, looked up): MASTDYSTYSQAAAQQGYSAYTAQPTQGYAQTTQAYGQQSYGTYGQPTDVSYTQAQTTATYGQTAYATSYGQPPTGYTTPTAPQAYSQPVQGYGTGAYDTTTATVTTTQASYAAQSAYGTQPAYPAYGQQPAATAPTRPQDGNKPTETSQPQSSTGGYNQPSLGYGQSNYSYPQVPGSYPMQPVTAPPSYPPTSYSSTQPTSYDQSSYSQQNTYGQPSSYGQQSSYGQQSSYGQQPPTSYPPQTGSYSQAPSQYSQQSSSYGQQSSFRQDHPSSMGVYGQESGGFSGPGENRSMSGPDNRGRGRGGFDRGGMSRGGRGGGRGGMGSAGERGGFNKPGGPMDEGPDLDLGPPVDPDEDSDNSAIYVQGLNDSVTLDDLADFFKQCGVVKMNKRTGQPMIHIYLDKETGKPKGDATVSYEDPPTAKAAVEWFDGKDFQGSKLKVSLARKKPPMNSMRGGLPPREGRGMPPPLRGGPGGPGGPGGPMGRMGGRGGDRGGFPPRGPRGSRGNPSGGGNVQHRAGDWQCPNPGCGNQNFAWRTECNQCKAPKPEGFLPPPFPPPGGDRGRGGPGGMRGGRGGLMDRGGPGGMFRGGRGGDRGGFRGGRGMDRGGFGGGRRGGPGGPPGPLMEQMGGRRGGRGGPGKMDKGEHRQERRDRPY
inactive: [1] -0.135 | [2] -0.037 | [3] -0.1 | [4] 0.012 | [5] 0.015 | [6] 0.037 | [7] 0.015 | [8] -0.009 | [9] -0.028 | [10] 0.018 | [11] -0.016 | [12] -0.026 | [13] -0.017 | [14] -0.011 | [15] 0.038 | [16] -0.012 | [17] 0.016 | [18] -0.023 | [19] -0.033 | [20] 0

EEFSEC (UniProt P57772)
UniProt P57772, sequence (P57772 whole entry, looked up): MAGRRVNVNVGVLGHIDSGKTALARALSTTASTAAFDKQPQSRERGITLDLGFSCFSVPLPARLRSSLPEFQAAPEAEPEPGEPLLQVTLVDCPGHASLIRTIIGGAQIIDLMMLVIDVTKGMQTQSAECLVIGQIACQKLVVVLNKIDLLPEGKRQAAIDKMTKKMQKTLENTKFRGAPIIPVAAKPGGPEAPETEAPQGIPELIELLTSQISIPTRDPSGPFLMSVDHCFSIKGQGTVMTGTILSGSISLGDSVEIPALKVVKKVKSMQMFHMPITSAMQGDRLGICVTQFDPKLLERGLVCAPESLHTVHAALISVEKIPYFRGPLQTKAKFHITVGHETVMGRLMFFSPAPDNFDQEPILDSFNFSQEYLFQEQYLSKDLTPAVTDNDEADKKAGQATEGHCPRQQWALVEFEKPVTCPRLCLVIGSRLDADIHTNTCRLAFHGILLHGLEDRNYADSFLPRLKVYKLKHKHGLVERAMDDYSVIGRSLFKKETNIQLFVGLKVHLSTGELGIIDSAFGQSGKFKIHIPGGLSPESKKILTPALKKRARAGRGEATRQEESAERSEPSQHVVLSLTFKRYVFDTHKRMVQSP
inactive: [1] -0.006 | [2] 0.054 | [3] -0.044 | [4] -0.022 | [5] 0.006 | [6] -0.044 | [7] -0.054 | [8] -0.025 | [9] -0.007 | [10] -0.024 | [11] 0.031 | [12] -0.03 | [13] 0.019 | [14] -0.013 | [15] -0.025 | [16] -0.011 | [17] 0.005 | [18] 0.011 | [19] 0.039 | [20] 0.006

EXTL2 (UniProt Q9UBQ6)
inactive: [1] -0.02 | [2] -0.037 | [3] 0.072 | [4] 0.103 | [5] -0.443 | [6] 0 | [7] 0.092 | [8] 0.003 | [9] -0.007 | [10] -0.049 | [11] 0.217 | [12] -0.056 | [13] -0.015 | [14] 0 | [15] -0.077 | [16] 0.021 | [17] -0.146 | [18] 0.014 | [19] -0.04 | [20] -0.071

ECI2 (UniProt O75521)
UniProt O75521, sequence (O75521 whole entry, looked up): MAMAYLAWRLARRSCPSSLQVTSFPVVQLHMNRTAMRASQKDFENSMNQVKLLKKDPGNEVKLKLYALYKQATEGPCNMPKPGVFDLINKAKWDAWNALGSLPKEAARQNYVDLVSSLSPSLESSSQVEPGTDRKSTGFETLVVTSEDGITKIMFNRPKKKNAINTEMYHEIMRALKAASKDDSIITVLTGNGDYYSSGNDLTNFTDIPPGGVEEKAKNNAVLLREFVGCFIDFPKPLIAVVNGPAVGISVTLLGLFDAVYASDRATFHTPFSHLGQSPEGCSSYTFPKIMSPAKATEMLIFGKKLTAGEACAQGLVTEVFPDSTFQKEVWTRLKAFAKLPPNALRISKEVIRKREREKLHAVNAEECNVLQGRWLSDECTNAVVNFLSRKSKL
inactive: [1] 0.032 | [2] 0.01 | [3] 0.024 | [4] -0.011 | [5] 0.022 | [6] -0.019 | [7] -0.111 | [8] -0.03 | [9] 0.045 | [10] 0.054 | [11] 0.01 | [12] -0.027 | [13] -0.033 | [14] -0.049 | [15] -0.015 | [16] -0.013 | [17] -0.008 | [18] 0.013 | [19] 0.007 | [20] 0

FTL (UniProt P02792)
UniProt P02792, sequence (P02792 whole entry, looked up): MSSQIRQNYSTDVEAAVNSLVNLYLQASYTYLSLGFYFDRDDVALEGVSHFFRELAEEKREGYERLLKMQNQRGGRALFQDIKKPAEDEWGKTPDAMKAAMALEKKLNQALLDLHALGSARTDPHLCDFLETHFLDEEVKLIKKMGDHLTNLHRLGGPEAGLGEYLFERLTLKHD
inactive: [1] -0.14 | [2] -0.599 | [3] -0.077 | [4] -0.027 | [5] -0.006 | [6] 0.11 | [7] 0.012 | [8] -0.063 | [9] -0.034 | [10] 0.169 | [11] -0.026 | [12] -0.025 | [13] -0.146 | [14] -0.257 | [15] 0.023 | [16] 0.027 | [17] 0.041 | [18] 0.023 | [19] 0.033 | [20] 0.053

GGA2 (UniProt Q9UJY4)
inactive: [1] -0.014 | [2] 0.042 | [3] 0.064 | [4] 0.016 | [5] 0.019 | [6] 0.014 | [7] -0.054 | [8] 0.074 | [9] 0.034 | [10] 0.01 | [11] -0.007 | [12] 0 | [13] 0.026 | [14] -0.01 | [15] -0.062 | [16] 0.099 | [17] 0.01 | [18] -0.024 | [19] 0.031 | [20] -0.021

EEF1A1, A0A087WVQ9
inactive: [1] 0.029 | [2] -0.049 | [3] 0.054 | [4] -0.069 | [5] -0.016 | [6] -0.035 | [7] -0.072 | [8] -0.019 | [9] -0.001 | [10] 0.03 | [11] 0.085 | [12] 0.019 | [13] -0.006 | [14] 0.019 | [15] -0.007 | [16] 0.091 | [17] 0 | [18] -0.023 | [19] -0.006 | [20] 0.004

FXR1 (UniProt P51114)
UniProt P51114, sequence (P51114 whole entry, looked up): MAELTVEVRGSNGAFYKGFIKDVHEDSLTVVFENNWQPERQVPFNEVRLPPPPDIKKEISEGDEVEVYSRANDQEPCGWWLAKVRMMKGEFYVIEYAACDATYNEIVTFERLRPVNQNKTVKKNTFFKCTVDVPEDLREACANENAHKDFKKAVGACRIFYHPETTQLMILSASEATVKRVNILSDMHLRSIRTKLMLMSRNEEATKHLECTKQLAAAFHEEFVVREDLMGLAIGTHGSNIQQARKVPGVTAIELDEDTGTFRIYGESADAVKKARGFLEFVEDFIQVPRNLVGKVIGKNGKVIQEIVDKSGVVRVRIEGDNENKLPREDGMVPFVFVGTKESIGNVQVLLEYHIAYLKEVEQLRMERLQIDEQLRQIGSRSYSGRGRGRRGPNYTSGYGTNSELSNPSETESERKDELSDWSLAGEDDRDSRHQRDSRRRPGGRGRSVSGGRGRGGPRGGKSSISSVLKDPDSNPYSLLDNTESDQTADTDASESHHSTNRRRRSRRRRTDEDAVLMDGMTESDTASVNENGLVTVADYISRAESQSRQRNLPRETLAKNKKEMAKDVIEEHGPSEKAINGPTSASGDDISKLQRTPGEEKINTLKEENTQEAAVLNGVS
inactive: [1] 0.041 | [2] 0.012 | [3] -0.039 | [4] -0.011 | [5] -0.024 | [6] 0.002 | [7] -0.082 | [8] -0.015 | [9] -0.008 | [10] -0.057 | [11] 0.023 | [12] -0.011 | [13] -0.017 | [14] 0.032 | [15] 0.002 | [16] 0.014 | [17] -0.006 | [18] -0.01 | [19] 0.02 | [20] 0.016

EGLN1 (UniProt Q9GZT9)
UniProt Q9GZT9, sequence (Q9GZT9 whole entry, looked up): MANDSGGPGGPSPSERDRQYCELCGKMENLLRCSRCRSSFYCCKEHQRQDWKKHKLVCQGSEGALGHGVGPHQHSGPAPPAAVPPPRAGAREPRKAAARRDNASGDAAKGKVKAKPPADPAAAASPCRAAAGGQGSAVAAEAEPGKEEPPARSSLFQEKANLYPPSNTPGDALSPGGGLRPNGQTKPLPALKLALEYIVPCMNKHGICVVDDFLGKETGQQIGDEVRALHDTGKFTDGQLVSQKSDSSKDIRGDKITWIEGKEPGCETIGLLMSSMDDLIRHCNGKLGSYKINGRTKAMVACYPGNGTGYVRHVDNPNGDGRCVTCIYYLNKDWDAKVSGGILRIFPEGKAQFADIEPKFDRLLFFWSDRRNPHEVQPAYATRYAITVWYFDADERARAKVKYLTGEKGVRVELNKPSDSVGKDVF
inactive: [1] 0.006 | [2] 0.016 | [3] 0.034 | [4] 0.028 | [5] -0.027 | [6] 0.006 | [7] -0.005 | [8] 0.015 | [9] -0.019 | [10] -0.021 | [11] -0.041 | [12] 0.007 | [13] 0.01 | [14] 0.072 | [15] 0.029 | [16] 0.013 | [17] -0.029 | [18] 0.013 | [19] 0.029 | [20] 0.038

GCN1 (UniProt Q92616)
inactive: [1] 0.048 | [2] 0.066 | [3] -0.086 | [4] 0.022 | [5] 0.054 | [6] 0.026 | [7] -0.016 | [8] -0.008 | [9] 0.003 | [10] 0.008 | [11] 0.016 | [12] 0.008 | [13] 0.064 | [14] 0.028 | [15] -0.031 | [16] -0.016 | [17] -0.01 | [18] 0.008 | [19] 0.075 | [20] 0.026

FBXO22 (UniProt Q8NEZ5)
inactive: [1] 0.042 | [2] -0.022 | [3] 0.048 | [4] 0.016 | [5] 0.02 | [6] -0.002 | [7] -0.01 | [8] 0.029 | [9] 0.049 | [10] 0.007 | [11] -0.03 | [12] 0.017 | [13] 0.003 | [14] -0.06 | [15] -0.078 | [16] -0.026 | [17] -0.006 | [18] 0.016 | [19] 0 | [20] -0.014

DSTN (UniProt P60981)
UniProt P60981, sequence (P60981 whole entry, looked up): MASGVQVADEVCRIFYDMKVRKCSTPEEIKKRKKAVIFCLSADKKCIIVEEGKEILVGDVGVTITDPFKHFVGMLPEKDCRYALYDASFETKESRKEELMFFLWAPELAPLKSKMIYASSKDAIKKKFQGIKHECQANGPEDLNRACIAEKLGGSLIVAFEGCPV
inactive: [1] -0.038 | [2] -0.027 | [3] -0.007 | [4] 0.014 | [5] 0.013 | [6] 0 | [7] 0.005 | [8] -0.021 | [9] -0.012 | [10] -0.007 | [11] -0.011 | [12] -0.013 | [13] -0.004 | [14] 0.038 | [15] -0.006 | [16] -0.001 | [17] 0.045 | [18] -0.005 | [19] -0.012 | [20] -0.003

FDFT1 (UniProt P37268)
UniProt P37268, sequence (P37268 whole entry, looked up): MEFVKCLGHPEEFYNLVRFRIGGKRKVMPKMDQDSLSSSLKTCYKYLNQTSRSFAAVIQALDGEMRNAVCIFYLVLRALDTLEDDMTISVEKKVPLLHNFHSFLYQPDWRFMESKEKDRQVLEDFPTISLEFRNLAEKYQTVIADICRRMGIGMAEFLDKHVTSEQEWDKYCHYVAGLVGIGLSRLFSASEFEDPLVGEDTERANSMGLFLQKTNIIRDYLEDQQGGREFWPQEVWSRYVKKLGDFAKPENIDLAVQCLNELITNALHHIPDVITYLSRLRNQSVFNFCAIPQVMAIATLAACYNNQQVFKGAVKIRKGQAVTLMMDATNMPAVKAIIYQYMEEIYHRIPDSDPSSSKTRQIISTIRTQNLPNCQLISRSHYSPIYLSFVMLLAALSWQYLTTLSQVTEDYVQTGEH
inactive: [1] -0.002 | [2] -0.072 | [3] -0.038 | [4] 0.176 | [5] 0.001 | [6] 0.211 | [7] 0.115 | [8] 0.005 | [9] 0.024 | [10] -0.014 | [11] -0.004 | [12] -0.014 | [13] -0.014 | [14] 0.018 | [15] 0.013 | [16] -0.034 | [17] -0.028 | [18] -0.02 | [19] 0.017 | [20] 0.012
